Measured values as given in PubChem BioAssay AID1376 (SRMLSC, 2008).
Screen size: about 220,000 compounds; about 530 (0.24%) were called active. Cut-off read from the data, not from the text of the source: active = inhibition above about 13%; inconclusive = no clear call, values can overlap the other calls; inactive = below that. For the sample, actives were picked, then their nearest neighbours and some compounds at random. Potency and affinity values are given separately.

Target: Bifunctional protein GlmU (Mycobacterium tuberculosis (strain ATCC 25618 / H37Rv)) (UniProt P9WMN3)
Assay: inhibition of mycobacterial GlmU enzyme – biochemical, glucosamine-1-phosphate acetyltransferase (AID 1376);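 note: 0% = complete reaction with vehicle and 100% = reaction without substrate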
Conditions: M. tuberculosis GlmU acetyltransferase enzyme assay; stronger effect = higher value;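 tested at 30 µM in the primary screen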

Bifunctional protein GlmU (Mycobacterium tuberculosis (strain ATCC 25618 / H37Rv)), sequence (P9WMN3 whole entry, looked up): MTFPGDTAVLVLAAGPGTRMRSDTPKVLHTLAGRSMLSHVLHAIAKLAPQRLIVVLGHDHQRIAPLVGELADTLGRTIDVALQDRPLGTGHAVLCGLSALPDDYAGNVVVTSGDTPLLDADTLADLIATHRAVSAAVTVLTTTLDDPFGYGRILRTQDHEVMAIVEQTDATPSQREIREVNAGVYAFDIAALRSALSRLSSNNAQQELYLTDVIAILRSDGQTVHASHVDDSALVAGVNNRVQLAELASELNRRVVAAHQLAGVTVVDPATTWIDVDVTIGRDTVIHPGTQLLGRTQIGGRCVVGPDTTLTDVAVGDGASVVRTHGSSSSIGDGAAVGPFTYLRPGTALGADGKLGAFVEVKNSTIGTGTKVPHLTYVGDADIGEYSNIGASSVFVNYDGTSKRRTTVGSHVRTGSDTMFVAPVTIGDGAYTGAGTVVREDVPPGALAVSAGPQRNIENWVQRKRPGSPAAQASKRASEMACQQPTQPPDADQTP

Structure (SMILES) | inhibition
O=c1/c(=C/c2ccc(O)c([N+](=O)[O-])c2)sc2nc3ccccc3n12 | 8.42% (inactive)
CCCC(=O)Nc1cc(C(=O)O)ccc1S(=O)(=O)c1ccc(Cl)cc1 | 0.49% (inactive)
Cc1ccc(-n2nc3c(c2NC(=O)c2c(-c4ccccc4Cl)noc2C)CSC3)cc1 | 4.33% (inactive)
O=C(O)c1ccc(N/N=C/C2=Cc3ccccc3OC2)cc1 | 14.4% (active)
CCCC(=O)NNc1cc(=O)c2c(=O)n(C)c(=O)n(C)c2[nH]1 | -0.71% (inactive)
Cc1ccc(-c2nnn(CC(=O)N(Cc3ccco3)C(C(=O)NC(C)(C)C)c3cccs3)n2)o1 (stereo not drawn) | 1.32% (inactive)
c1cc2nncn2nc1N1CCCC1 | -1.89% (inactive)
CN(C)c1nc(OCCNC(=O)Nc2ccccc2)nc(N2CCCCC2)n1 | 1.41% (inactive)
COc1ccc(S(=O)(=O)NC2CC(C)(C)NC(C)(C)C2)c(C)c1C | 13.6% (active)
Cc1ccc(-n2c(N)c(C(=O)N3CCOCC3)sc2=S)cc1 | -2.93% (inactive)
CC(NCC(O)COCc1ccc(Cl)cc1)c1ccccc1 (stereo not drawn) | -4.31% (inactive)
CCOC(=O)/C(C#N)=C/Nc1ccccc1OC | 1.82% (inactive)
CC(=O)NNC(=O)c1cc2c3ccccc3n(C)c2s1 | 2.59% (inactive)
COc1ccc(OC)c(NC=C2C(=O)OC3(CCCCC3)OC2=O)c1 | 2.73% (inactive)
COc1ccc(C)cc1NC(=O)NC(C)c1ccncc1 (stereo not drawn) | -4.98% (inactive)
COc1cc(/C=C2/CC/C(=C/c3ccc(O)c(OC)c3)C2=O)ccc1O | -0.98% (inactive)
O=Cc1s/c(=N\S(=O)(=O)c2ccccc2)n(CCCCl)c1Cl | 14% (active)
CN(C(=O)CC(=O)Nc1ccc(Cl)c(Cl)c1)c1ccccc1 | 0.26% (inactive)
Cc1ccc(C)c(NCc2ccccc2CO)c1 | -3.27% (inactive)
COc1ccc(OCCCC(=O)NCCc2nc3ccccc3[nH]2)cc1 | 5.71% (inactive)
Cc1ccc(-c2nnc(CSc3nnc(COc4ccccc4)n3-c3ccc(C)cc3)o2)cc1 | 2.51% (inactive)
CC(C)(C)c1ccc(S(=O)(=O)Nc2ccc(Cc3ccncc3)cc2)cc1 | 0.43% (inactive)
O=C(OCC1O[C@@H](OC(=O)c2cc(O)c(O)c(O)c2)[C@@H](OC(=O)c2cc(O)c(O)c(O)c2)[C@@H](OC(=O)c2cc(O)c(O)c(O)c2)[C@@H]1OC(=O)c1cc(O)c(O)c(O)c1)c1cc(O)c(O)c(O)c1 (stereo partly drawn) | 7.78% (inactive)
OCCC1CN(CC(c2ccccc2)c2ccccc2)CCN1C1CCCC1 (stereo not drawn) | -0.28% (inactive)
CN(C)S(=O)(=O)c1cccc(NC(=O)/C=C/c2ccccc2[N+](=O)[O-])c1 | 6.53% (inactive)
CCOc1ccc(NC(=O)CSc2n[nH]c(N)n2)c([N+](=O)[O-])c1 | 0.6% (inactive)
Cc1ccc(C(=O)C(OC(=O)CCC(=O)Nc2cccc(C)c2)c2ccccc2)cc1 (stereo not drawn) | 14.9% (active)
CN(Cc1c(O)ccc2c1oc(=O)c1ccccc12)C1CCCCC1 | 14% (active)
